Common to all, as to experiment: DAPPL (digital affinity profiling via proximity ligation, sequencing); 10 mM Tris-HCl pH 7.5, 50 mM NaCl, 1 mM DTT, 4% glycerol, room temperature, 30 min; GST-TFs on glutathione beads, 16-mer random dsDNA library, 0.1% formaldehyde crosslink after washing; high values mean tight binding
One test has as its target T1, FEV (Homo sapiens, UniProt Q99581 1-238).
T1 sequence: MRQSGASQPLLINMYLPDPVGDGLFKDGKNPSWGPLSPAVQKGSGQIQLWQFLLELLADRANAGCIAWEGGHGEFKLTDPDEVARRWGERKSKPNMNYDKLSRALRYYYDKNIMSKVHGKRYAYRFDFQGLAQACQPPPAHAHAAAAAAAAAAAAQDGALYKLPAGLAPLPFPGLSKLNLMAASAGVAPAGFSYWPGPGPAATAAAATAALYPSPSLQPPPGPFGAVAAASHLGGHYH
Particulars: protein: recombinant; tags: N-terminal GST; dsDNA, one strand shown. Put shortly:
(§1)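 Yeast served to express human transcription factors as GST fusions, which were then captured on glutathione beads and labelled with DNA barcodes. Pooled with a tag-only sample, they were incubated with 200 nmole of a 16-mer random double-stranded DNA library for 30 min at room temperature in Tris/NaCl/DTT/glycerol buffer, washed, crosslinked with 0.1% formaldehyde, ligated by proximity, amplified by PCR and sequenced. Dividing each hexamer's read frequency for a factor by its frequency for the tag-only sample gives the binding signal.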

In a further test the target is ETV5 (Homo sapiens, UniProt P41161 1-510). Particulars: protein: recombinant; tags: N-terminal GST; dsDNA, one strand shown. Put shortly: as §1
The next test has as its target HSF1 (Homo sapiens, UniProt Q00613 1-529). The conditions noted are these: protein: recombinant; tags: N-terminal GST; chain copies: 3; dsDNA, one strand shown. A digest of the protocol:
as §1

The next test has as its target T2, SPIC (Homo sapiens, UniProt Q8N5J4 1-248).
T2 sequence: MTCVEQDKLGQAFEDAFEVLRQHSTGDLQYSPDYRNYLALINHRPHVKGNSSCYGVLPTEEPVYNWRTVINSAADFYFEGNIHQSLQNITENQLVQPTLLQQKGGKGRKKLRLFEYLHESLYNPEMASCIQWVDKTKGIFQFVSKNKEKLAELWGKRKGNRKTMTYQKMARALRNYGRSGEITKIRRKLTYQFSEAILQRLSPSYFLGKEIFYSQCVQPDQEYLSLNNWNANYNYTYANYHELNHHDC
Particulars: protein: recombinant; tags: N-terminal GST; dsDNA, one strand shown. A digest of the protocol:
as §1

The next test has as its target ELF4 (Homo sapiens, UniProt Q99607 1-663). Particulars: protein: recombinant; tags: N-terminal GST; dsDNA, one strand shown. A digest of the protocol: as §1
The next test concerns the target T3, ELK4 (Homo sapiens, UniProt P28324-2 1-405).
T3 sequence: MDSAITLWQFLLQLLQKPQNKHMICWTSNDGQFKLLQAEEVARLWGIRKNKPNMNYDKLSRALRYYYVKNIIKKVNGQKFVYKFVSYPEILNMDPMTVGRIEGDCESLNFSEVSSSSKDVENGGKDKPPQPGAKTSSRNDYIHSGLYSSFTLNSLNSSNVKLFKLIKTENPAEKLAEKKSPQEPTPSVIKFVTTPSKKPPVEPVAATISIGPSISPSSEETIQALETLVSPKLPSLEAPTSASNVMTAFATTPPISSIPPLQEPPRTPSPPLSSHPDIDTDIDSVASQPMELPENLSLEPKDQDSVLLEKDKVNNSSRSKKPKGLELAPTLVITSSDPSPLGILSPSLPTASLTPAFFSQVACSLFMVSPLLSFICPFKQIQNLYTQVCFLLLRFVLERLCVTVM
The conditions noted are these: protein: recombinant; tags: N-terminal GST; dsDNA, one strand shown. Put shortly:
as §1

For another test, the target named is T4, ETV2 (Homo sapiens, UniProt O00321 1-342).
T4 sequence: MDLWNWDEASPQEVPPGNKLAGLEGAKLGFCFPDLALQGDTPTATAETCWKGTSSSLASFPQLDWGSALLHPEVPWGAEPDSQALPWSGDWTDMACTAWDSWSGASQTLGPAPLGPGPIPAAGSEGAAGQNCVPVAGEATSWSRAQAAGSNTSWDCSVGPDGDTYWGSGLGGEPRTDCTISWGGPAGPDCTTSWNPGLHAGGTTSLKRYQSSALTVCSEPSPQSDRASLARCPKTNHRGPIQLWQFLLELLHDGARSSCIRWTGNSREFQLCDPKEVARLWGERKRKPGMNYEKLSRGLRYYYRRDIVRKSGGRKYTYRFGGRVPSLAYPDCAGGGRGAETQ
The conditions noted are these: protein: recombinant; tags: N-terminal GST; dsDNA, one strand shown. A digest of the protocol: as §1

Another test has as its target T5, ELF3 (Homo sapiens, UniProt P78545 1-371).
T5 sequence: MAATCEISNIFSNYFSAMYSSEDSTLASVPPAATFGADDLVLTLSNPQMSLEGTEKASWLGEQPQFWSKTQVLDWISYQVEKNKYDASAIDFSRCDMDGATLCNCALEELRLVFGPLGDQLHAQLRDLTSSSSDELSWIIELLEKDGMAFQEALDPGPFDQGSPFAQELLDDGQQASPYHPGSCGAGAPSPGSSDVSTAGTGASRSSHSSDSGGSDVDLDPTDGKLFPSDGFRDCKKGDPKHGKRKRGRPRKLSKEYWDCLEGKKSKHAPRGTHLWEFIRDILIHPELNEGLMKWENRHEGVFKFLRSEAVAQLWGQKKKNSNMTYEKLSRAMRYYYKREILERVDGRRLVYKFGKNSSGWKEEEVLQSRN
The conditions noted are these: protein: recombinant; tags: N-terminal GST; dsDNA, one strand shown. Put shortly:
as §1

The target in a further test is CRX (Homo sapiens, UniProt O43186 1-299). Particulars: protein: recombinant; tags: N-terminal GST; dsDNA, one strand shown. Put shortly:
as §1

The next test has as its target ETV1 (Homo sapiens, UniProt P50549 1-477). The conditions noted are these: protein: recombinant; tags: N-terminal GST; dsDNA, one strand shown. Put shortly:
as §1

In another test the target is T6, ERF (Homo sapiens, UniProt P50548 1-548).
T6 sequence: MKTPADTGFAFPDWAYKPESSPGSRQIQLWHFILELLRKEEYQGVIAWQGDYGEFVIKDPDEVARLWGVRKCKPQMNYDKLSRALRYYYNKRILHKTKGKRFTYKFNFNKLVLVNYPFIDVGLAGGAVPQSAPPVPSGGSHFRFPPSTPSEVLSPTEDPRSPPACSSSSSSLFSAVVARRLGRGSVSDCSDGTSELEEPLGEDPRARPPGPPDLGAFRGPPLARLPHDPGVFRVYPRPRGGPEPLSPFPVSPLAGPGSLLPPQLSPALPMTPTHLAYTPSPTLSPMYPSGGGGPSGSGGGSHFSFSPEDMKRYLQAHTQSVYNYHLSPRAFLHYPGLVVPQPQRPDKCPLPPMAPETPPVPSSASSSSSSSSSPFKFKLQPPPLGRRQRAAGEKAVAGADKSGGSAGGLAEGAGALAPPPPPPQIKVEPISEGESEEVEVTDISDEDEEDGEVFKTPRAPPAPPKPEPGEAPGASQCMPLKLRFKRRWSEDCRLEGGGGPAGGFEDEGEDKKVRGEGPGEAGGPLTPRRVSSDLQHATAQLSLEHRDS
Particulars: protein: recombinant; tags: N-terminal GST; dsDNA, one strand shown. Put shortly:
as §1

A further test has as its target T7, ETV3L (Homo sapiens, UniProt Q6ZN32 1-361).
T7 sequence: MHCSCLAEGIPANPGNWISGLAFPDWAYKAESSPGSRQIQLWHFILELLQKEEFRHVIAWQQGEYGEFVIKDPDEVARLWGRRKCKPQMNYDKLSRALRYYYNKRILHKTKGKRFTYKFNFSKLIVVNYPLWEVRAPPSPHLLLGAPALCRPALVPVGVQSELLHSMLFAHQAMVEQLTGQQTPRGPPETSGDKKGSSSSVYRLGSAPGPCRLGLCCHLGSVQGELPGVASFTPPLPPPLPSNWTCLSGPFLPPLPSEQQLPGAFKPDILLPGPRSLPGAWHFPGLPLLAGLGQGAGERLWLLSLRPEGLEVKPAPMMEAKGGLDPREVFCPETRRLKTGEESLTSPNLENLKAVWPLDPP
The conditions noted are these: protein: recombinant; tags: N-terminal GST; dsDNA, one strand shown. Put shortly: as §1

A further test addresses T8, ETS2 (Homo sapiens, UniProt P15036 1-469).
T8 sequence: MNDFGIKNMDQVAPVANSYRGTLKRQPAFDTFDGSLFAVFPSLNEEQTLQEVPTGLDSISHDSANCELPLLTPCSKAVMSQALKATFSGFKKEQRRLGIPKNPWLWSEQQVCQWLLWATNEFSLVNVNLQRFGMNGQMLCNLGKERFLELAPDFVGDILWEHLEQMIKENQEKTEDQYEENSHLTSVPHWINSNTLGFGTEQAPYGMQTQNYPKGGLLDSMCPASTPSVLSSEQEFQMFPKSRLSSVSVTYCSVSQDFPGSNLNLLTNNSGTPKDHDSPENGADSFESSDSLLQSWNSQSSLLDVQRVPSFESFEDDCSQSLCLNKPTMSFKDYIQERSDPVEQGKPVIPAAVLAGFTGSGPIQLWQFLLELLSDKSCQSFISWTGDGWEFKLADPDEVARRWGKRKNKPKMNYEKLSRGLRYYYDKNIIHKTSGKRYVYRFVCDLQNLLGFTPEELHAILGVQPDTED
Particulars: protein: recombinant; tags: N-terminal GST; dsDNA, one strand shown. A digest of the protocol:
as §1

A further test addresses T9, SPDEF (Homo sapiens, UniProt O95238 1-335).
T9 sequence: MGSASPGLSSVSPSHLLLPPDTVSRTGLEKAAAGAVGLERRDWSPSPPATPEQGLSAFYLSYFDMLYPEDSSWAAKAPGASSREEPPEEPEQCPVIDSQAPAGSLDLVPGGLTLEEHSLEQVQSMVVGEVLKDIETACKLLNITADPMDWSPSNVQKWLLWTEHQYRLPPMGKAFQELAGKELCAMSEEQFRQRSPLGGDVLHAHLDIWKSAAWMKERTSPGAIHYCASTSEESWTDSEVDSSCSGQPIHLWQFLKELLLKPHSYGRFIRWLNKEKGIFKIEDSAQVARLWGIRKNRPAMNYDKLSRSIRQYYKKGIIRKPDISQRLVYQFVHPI
The conditions noted are these: protein: recombinant; tags: N-terminal GST; dsDNA, one strand shown. Put shortly:
as §1

The target of a further test is T10, ETV7 (Homo sapiens, UniProt Q9Y603 1-341).
T10 sequence: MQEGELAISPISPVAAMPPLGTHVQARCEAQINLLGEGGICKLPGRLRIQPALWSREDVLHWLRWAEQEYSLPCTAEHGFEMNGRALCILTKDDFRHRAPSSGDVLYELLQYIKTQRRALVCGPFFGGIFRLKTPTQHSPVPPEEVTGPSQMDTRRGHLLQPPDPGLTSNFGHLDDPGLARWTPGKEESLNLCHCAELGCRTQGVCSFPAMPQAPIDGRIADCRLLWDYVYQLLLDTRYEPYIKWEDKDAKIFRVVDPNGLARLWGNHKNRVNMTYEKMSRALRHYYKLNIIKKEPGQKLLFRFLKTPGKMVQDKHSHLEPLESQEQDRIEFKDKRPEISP
The conditions noted are these: protein: recombinant; tags: N-terminal GST; dsDNA, one strand shown. A digest of the protocol: as §1

In another test the target is T11, ELF5 (Homo sapiens, UniProt Q9UKW6-2 1-255).
T11 sequence: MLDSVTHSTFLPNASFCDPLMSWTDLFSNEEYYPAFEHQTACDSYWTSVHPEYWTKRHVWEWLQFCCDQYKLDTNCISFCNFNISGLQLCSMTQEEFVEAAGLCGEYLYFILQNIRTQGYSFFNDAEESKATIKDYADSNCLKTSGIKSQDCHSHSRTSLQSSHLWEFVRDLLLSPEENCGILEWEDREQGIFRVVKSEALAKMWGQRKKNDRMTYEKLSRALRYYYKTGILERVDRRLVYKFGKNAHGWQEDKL
Particulars: protein: recombinant; tags: N-terminal GST; dsDNA, one strand shown. A digest of the protocol: as §1

The target in the next test is T12, ETV3 (Homo sapiens, UniProt P41162-2 1-143).
T12 sequence: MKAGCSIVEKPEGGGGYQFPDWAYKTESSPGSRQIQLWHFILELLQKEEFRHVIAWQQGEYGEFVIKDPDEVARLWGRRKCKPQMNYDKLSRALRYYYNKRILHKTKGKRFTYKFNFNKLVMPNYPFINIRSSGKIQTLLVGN
Particulars: protein: recombinant; tags: N-terminal GST; dsDNA, one strand shown. A digest of the protocol:
as §1

In a further test the target is ETV6 (Homo sapiens, UniProt P41212 1-452). Particulars: protein: recombinant; tags: N-terminal GST; dsDNA, one strand shown. A digest of the protocol: as §1
ETV6, sequence (P41212 whole entry): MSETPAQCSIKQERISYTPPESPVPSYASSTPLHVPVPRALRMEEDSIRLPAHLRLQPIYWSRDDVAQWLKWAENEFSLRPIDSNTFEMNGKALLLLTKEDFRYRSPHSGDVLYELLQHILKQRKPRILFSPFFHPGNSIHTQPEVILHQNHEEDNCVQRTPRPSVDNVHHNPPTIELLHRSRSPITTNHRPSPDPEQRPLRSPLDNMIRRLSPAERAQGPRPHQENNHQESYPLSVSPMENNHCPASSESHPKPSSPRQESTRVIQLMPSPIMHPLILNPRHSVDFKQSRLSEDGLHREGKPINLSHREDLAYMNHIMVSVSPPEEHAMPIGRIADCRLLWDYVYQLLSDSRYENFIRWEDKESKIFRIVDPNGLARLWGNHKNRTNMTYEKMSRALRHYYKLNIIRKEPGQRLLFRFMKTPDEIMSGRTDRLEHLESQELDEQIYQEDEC

ETV1, sequence (P50549 whole entry): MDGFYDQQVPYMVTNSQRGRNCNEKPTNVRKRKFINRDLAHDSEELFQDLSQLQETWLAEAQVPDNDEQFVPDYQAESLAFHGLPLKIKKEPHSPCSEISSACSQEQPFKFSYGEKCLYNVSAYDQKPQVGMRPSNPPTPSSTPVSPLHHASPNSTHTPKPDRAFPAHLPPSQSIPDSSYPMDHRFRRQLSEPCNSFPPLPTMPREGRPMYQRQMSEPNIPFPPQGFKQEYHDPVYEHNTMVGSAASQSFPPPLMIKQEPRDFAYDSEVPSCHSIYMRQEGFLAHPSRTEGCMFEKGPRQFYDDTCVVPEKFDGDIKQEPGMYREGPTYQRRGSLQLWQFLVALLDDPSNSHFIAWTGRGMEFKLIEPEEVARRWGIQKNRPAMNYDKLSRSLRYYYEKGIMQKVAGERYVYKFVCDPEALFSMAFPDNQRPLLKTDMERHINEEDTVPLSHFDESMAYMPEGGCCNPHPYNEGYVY
HSF1, sequence (Q00613 whole entry): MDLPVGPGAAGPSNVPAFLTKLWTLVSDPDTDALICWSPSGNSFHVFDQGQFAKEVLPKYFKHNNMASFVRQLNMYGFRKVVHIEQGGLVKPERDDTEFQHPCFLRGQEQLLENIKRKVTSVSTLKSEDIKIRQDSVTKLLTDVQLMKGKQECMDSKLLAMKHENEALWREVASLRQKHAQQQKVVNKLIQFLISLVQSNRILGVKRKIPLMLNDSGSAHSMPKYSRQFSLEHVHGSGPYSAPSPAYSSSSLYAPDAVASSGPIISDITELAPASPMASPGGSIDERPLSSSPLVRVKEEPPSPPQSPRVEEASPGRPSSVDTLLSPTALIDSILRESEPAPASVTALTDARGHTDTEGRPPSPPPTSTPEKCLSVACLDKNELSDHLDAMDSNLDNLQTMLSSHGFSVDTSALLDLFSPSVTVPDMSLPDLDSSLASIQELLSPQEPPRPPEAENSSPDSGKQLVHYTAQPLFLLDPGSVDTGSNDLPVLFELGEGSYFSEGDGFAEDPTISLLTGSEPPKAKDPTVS
CRX, sequence (O43186 whole entry): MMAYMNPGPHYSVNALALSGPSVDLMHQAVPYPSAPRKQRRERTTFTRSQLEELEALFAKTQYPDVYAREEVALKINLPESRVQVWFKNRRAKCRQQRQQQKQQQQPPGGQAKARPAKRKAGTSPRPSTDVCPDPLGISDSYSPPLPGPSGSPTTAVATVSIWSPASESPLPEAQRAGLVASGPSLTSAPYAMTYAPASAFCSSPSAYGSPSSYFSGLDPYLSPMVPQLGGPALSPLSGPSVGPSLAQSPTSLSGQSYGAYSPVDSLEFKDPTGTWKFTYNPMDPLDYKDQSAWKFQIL
ETV5, sequence (P41161 whole entry): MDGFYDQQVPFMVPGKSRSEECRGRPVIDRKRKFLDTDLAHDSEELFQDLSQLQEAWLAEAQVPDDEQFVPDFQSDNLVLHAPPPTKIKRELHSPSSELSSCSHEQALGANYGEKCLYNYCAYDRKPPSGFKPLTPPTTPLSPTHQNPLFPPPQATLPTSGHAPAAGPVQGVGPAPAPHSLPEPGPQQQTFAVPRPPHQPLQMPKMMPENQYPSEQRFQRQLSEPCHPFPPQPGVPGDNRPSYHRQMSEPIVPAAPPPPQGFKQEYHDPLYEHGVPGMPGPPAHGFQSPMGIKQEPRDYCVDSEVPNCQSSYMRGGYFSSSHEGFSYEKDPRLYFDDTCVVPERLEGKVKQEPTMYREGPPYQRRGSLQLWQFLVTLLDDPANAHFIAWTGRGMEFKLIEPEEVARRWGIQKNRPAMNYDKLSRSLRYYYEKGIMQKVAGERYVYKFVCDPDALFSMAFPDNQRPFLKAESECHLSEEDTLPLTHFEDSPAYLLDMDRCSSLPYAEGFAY
ELF4, sequence (Q99607 whole entry): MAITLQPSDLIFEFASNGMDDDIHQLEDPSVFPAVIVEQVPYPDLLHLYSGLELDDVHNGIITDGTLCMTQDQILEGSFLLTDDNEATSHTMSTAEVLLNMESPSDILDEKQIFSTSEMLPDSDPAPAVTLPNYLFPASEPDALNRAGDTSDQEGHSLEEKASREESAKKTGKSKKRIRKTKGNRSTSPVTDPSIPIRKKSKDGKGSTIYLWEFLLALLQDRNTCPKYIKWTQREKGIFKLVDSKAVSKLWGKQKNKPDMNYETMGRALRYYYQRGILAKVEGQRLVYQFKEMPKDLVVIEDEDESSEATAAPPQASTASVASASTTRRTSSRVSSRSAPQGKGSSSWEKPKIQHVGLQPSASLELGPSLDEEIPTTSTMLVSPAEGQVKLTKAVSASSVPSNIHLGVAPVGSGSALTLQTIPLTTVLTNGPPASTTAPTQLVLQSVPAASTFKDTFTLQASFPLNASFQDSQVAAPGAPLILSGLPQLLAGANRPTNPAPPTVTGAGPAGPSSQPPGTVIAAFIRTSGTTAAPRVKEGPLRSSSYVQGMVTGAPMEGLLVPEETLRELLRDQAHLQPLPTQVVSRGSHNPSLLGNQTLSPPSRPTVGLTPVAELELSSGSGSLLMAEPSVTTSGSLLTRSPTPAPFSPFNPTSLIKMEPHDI

As to TTCGCT, the binding signal was 1.2 fold enrichment (6-mer frequency, TF over GST control) with FEV; 1.24 fold enrichment (6-mer frequency, TF over GST control) with ETV5; 1.29 fold enrichment (6-mer frequency, TF over GST control) with HSF1; 1.08 fold enrichment (6-mer frequency, TF over GST control) in the test with SPIC; 1.36 fold enrichment (6-mer frequency, TF over GST control) with ELF4; 1.29 fold enrichment (6-mer frequency, TF over GST control) with ELK4. Also, the binding signal is 1.49 fold enrichment (6-mer frequency, TF over GST control) with ETV2; 1.26 fold enrichment (6-mer frequency, TF over GST control) in the test with ELF3; 1.13 fold enrichment (6-mer frequency, TF over GST control) with CRX; 1.27 fold enrichment (6-mer frequency, TF over GST control) with ETV1; 1.4 fold enrichment (6-mer frequency, TF over GST control) in the test with ERF; 1.24 fold enrichment (6-mer frequency, TF over GST control) with ETV3L. In addition, the binding signal was 1.3 fold enrichment (6-mer frequency, TF over GST control) with ETS2; 1.2 fold enrichment (6-mer frequency, TF over GST control) with SPDEF; 1.34 fold enrichment (6-mer frequency, TF over GST control) with ETV7; 1.23 fold enrichment (6-mer frequency, TF over GST control) with ELF5; 1.23 fold enrichment (6-mer frequency, TF over GST control) with ETV3; 1.23 fold enrichment (6-mer frequency, TF over GST control) with ETV6.

Source of the values: article PMC7862700, “An all-to-all approach to the identification of sequence-specific readers for epigenetic DNA modifications on cytosine”.
